Measured values taken from PMC5540273 (PLoS ONE, 2017).

Tests used:
Details in all cases: concentration: 1 μM,replicates: in singlicate; n = 1
MAP3K15 = system: MAP3K15
MAP3K1 = system: MAP3K1
MAP3K2 = system: MAP3K2
MAP3K3 = system: MAP3K3
MAP3K4 = system: MAP3K4
MAP4K2 = system: MAP4K2
MAP4K3 = system: MAP4K3
MAP4K4 = system: MAP4K4
MAP4K5 = system: MAP4K5
MAPKAPK2 = system: MAPKAPK2
MAPKAPK5 = system: MAPKAPK5
MARK1 = system: MARK1
MARK2 = system: MARK2
MARK3 = system: MARK3
MARK4 = system: MARK4
MAST1 = system: MAST1
MEK1 = system: T1, MEK1
T1 construct: gene MAP2K1

MEK2 = system: T2, MEK2
T2 construct: gene MAP2K2

MEK3 = system: T3, MEK3
T3 construct: gene MAP2K3

MEK4 = system: T4, MEK4
T4 construct: gene MAP2K4
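Also: KINOMEscan kinase panel screen.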

Row | Compound | %Inh (MAP3K15) | %Inh (MAP3K1) | %Inh (MAP3K2) | %Inh (MAP3K3) | %Inh (MAP3K4) | %Inh (MAP4K2) | %Inh (MAP4K3) | %Inh (MAP4K4) | %Inh (MAP4K5) | %Inh (MAPKAPK2) | %Inh (MAPKAPK5) | %Inh (MARK1) | %Inh (MARK2) | %Inh (MARK3) | %Inh (MARK4) | %Inh (MAST1) | %Inh (MEK1) | %Inh (MEK2) | %Inh (MEK3) | %Inh (MEK4)
1 | OCCn1cc(-c2cnc3nnn(Cc4ccc5ncccc5c4)c3n2)cn1 | 0% | 0% | 0% | 0% | 0% | 0% | 0% | 0% | 0% | 0% | 0% | 0% | 0% | 0% | 0% | 0% | 0% | 0% | 0% | 0%
2 | COc1cccc(OC)c1C(=O)Nc1cccc(-c2nn3ccccc3c2-c2ccnc(Nc3cccc(F)c3)n2)c1 [GSK361065] | 0% | 0% | 7% | 43% | 14% | 5% | 0% | 21% | 67% | 11% | 8% | 17% | 8% | 7% | 14% | 9% | 28% | 41% | 30% | 0%
3 | CC(=O)Nc1ccc(-c2cc3ncnc(SCC(=O)O)c3s2)cc1 | 27% | 16% | 5% | 1% | 37% | 17% | 22% | 0% | 0% | 0% | 0% | 0% | 17% | 0% | 2% | 0% | 0% | 0% | 6% | 18%
4 | CN(c1ccccc1CNc1nc(Nc2ccc3c(c2)CC(=O)N3)ncc1C(F)(F)F)S(C)(=O)=O | 0% | 0% | 61% | 63% | 6% | 17% | 42% | 0% | 13% | 0% | 0% | 53% | 37% | 80% | 67% | 0% | 1% | 0% | 93.1% | 84%
5 | CCn1c(-c2nonc2N)nc2cncc(CNC3CCNCC3)c21.Cl [SB-747651] | 3% | 6% | 13% | 0% | 14% | 0% | 0% | 0% | 0% | 19% | 0% | 0% | 0% | 2% | 0% | 21% | 0% | 1% | 16% | 40%
6 | C[C@@H]1CNc2c(sc3ccc4nc(-c5ccc(O)cc5)ccc4c23)C(=O)N1 | 61% | 0% | 12% | 11% | 16% | 85% | 31% | 26% | 13% | 99% | 99.9% | 26% | 7% | 17% | 17% | 48% | 1% | 23% | 51% | 0%
7 | Cn1ccc2ncnc(Oc3ccc(NC(=O)Nc4cnn(C(C)(C)C)c4)c(Cl)c3)c21 | 0% | 7% | 0% | 9% | 1% | 4% | 0% | 52% | 0% | 7% | 0% | 10% | 6% | 0% | 16% | 0% | 0% | 15% | 3% | 0%
8 | Cn1cc(-c2cccc3c(N)c(C(N)=O)nnc23)cn1 | 7% | 29% | 14% | 30% | 95% | 0% | 8% | 22% | 14% | 0% | 0% | 0% | 27% | 0% | 18% | 17% | 5% | 21% | 60% | 19%
9 | CCCC(=O)Nc1n[nH]c2ncccc12 [SB-601436] | 29% | 0% | 5% | 34% | 11% | 5% | 0% | 0% | 0% | 16% | 5% | 0% | 0% | 0% | 0% | 0% | 0% | 13% | 21% | 14%
10 | O=C(Nc1ccccc1)c1cccc(Oc2ccc3nccn3n2)c1 | 0% | 10% | 0% | 0% | 20% | 2% | 0% | 0% | 0% | 0% | 4% | 0% | 6% | 0% | 10% | 0% | 0% | 6% | 13% | 0%
